Here are results for 5 compounds from PubChem BioAssay.

What is called viability is a read-out of living cells in per cent, often relative to untreated cells.

The nature of experiment [1]: P. berghei load reduction in hepatocytes – cell-based, HepG2, luciferase luminescence, HepG2 viability, primary screen (AID 624349).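 Note: 100% = mean of DMSO negative control wells on the same plate.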 The note with it: P. berghei liver stage in HepG2, luciferase luminescence, concentration not given here; parasite load remaining: stronger effect = lower value; viability: measured here: HepG2 viability without parasites.
Experiment [2] in a line: Wnt pathway potentiators raising nuclear beta-catenin – imaging, WNT3A-conditioned medium, mouse C2C12, NPC library, primary screen (AID 1117326; in the data active = nuclear beta-catenin stimulation mostly above about 4.2%, no sharp cut-off; inactive = mostly below about 10%). The following applies: stronger effect = higher value.
Experiment [3] can be described thus: stimulators of insulin release from INS-1E, primary screen, cell-based, 5 mM glucose, NPC library (AID 1117329;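 active = compound raises insulin release from rat beta cells at 5 mM glucose, no numeric limit stated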). The following applies: rat INS-1E insulin secretion, at 10 µM, stronger effect = higher value.
The nature of experiment [4]: growth inhibition of GSK3B-pretreated HCT116 cells – cell-based, CellTiter-Glo, 0.2 to 20 µM (AID 1117336;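 active = compounds lowering colon cancer cell viability after pretreatment blocking the GSK3B kinase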). The note with it: HCT116 viability after GSK3B inhibitor, at 20 µM, stronger effect = higher value. Background: ATP-based viability assays read luminescence as a measure of living cells.
Experiment [5] in a line: inhibition of endothelial tube formation, primary screen, imaging, VEGF stimulated, CD31 staining, tube area, NPC library (AID 1117340;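 active = compound that reduces growth-factor-driven endothelial tube area in a mixed cell culture, no cutoff stated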). The note with it: VEGF-stimulated ADSC/ECFC co-culture, at 10 µM, stronger effect = higher value.
Experiment [6] is described as follows: GLP1 release stimulators, primary, NCI-H716, NPC library (AID 1117341;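 active = compound raises GLP1 secretion from the human gut endocrine cells, with no numeric limit stated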). The note with it: NCI-H716 cells, at 10 µM, stronger effect = higher value.
Experiment [7] is described as follows: HCT116 colon cancer cell growth inhibition, primary screen, CellTiter-Glo luminescence, NPC library (AID 1117342;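 active = compounds that lower survival of HCT116 colon cancer cells in the luminescence readout, no numeric limit stated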). The note with it: at 20 µM (top of the series).
A short description of experiment [8]: reduced SW480 viability measured with CellTiter-Glo, NPC library, primary (AID 1117343;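 active = compounds that lower viability of the colon cancer cells in the luminescence readout, with no numeric limit stated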). The following applies: CellTiter-Glo luminescence; at 20 µM (top of the series) unless noted.
The nature of experiment [9]: NPC library primary testing for decreased DLD-1 cell viability via CellTiter-Glo (AID 1117346;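 active = compounds that lower survival of DLD-1 colon cancer cells in the luminescence readout, no cutoff given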). The note with it: DLD-1 viability, CellTiter-Glo luminescence; at 20 µM (top of the series).
Experiment [10] can be described thus: viability loss with induced miR-34 in A549 – imaging, A549 dox-inducible miR-34, nuclei and caspase counts, primary screen (AID 1347080;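 active = compounds whose cell count with miR-34 switched on is under 0.7 times the count with it off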). The note with it: A549 miR-34 inducible, Hoechst nuclei count, 48 h.
Experiment [11] can be described thus: MELAS cybrid and Rieske KO viability enhancers – cell-based, MELAS cybrids, Rieske KO mouse fibroblasts, CellTiter-Glo, primary screen (AID 1508586;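 active = mean z-score across replicates of 1.96 or higher in either the MELAS or the Rieske mutant cell line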;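 note: z relative to plate mean and SD of compound and empty wells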). The following applies: low glucose.
Experiment [12] in a line: galactose survival enhancers in mitochondrial complex I cybrids – cell-based, galactose medium, ATP luminescence, primary screen (AID 1645843;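 active = z-score of at least 1.8 in each of two replicates, scored against plate mean and spread of sample wells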;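 note: positive z means more ATP and so rescue of galactose-driven cybrid death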). The following applies: complex I mutant cybrid cells, 72 h, stronger effect = higher value.
Experiment [13] has as its target ATP-dependent translocase ABCB1 (Homo sapiens) (UniProt P08183). Briefly: P-glycoprotein substrate transport blockade – cell-based (AID 377; in the data active = fluorescence slope change above about 50%). The following applies: MDR1-expressing cells, fluorescent substrate accumulation slope; stronger effect = higher value; concentration not given here.
Experiment [14] is described as follows: compounds altering viability of human ES cells (AID 493140; call rule not given here;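 note: cells exposed to compounds for four days before counting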). The note with it: human embryonic stem cell survival screen; stronger effect = higher value.
Experiment [15] addresses NAD(+) hydrolase SARM1 (Homo sapiens) (UniProt Q6SZW1). Briefly: blocking NAD cleavage by SARM1 SAM-TIR – cell lysate, NAD-Glo luminescence (AID 1508614;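 active = compound whose remaining NAD level is above about 45 nM, limit read from the data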;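 note: higher remaining NAD means stronger inhibition of SARM1 NADase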). The following applies: SAM-TIR HEK293T lysate NADase, at 1 µM, stronger effect = higher value.
The mark [16] stands for this setting: stronger effect = lower value, cell number ratio, induced over uninduced.
Where [17] appears, read: measured here: relative caspase fold change +Dox/-Dox.
Where [18] appears, read: measured here: total cells with miR-34 induction, stronger effect = lower value.
The mark [19] stands for this setting: measured here: total cells without miR-34 induction.
Where [20] appears, read: MELAS cybrid survival, CellTiter-Glo 48 h, stronger effect = higher value.
Setting [21] is: Rieske KO mouse fibroblast survival, CellTiter-Glo 72 h.

Several values for one entry are separate records, joined by “and”; a condition that tells them apart may be missing. Equal values may be shown once. Records with an inconclusive call do not appear. Activity calls are given as the source filed them. Cut-off read from the data, not from the text of the source, unless noted: active = parasite load remaining mostly below about 12% (no sharp cut-off); inactive = mostly above about 10%.

Chain of ATP-dependent translocase ABCB1 (Homo sapiens) (P08183 whole entry, looked up): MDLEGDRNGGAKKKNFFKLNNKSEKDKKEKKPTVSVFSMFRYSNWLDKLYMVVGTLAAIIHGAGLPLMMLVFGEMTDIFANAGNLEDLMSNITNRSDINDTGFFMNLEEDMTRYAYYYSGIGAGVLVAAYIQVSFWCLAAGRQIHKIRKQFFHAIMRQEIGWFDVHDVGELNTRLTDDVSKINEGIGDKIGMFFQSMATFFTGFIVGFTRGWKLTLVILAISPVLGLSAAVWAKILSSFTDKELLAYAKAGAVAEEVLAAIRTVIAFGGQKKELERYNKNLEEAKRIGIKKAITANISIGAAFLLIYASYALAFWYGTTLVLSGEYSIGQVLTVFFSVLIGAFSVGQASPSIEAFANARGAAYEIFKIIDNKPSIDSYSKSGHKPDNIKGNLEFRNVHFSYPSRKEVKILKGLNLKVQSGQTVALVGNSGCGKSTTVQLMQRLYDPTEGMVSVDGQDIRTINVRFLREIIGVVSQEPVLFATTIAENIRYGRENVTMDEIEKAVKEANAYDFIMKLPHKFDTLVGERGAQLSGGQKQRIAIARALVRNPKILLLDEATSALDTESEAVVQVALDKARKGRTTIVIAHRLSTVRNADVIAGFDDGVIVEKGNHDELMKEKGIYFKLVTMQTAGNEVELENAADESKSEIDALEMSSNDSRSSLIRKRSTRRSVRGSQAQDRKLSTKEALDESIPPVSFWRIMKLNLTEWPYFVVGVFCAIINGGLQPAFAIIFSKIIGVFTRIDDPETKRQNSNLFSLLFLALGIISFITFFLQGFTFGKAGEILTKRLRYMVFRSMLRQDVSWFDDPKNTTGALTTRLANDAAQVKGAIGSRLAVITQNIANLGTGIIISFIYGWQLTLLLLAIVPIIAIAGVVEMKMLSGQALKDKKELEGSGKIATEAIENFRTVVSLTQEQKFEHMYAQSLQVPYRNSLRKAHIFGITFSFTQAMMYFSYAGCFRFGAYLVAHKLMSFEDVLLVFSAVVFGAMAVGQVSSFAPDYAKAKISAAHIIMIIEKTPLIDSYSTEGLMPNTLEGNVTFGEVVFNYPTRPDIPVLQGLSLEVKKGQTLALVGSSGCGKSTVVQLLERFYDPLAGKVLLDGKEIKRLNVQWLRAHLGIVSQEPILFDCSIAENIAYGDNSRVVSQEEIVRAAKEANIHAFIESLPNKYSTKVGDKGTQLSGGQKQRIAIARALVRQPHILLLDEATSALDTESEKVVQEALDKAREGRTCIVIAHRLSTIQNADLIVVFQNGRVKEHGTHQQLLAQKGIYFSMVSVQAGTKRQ
Chain of NAD(+) hydrolase SARM1 (Homo sapiens) (Q6SZW1 whole entry, looked up): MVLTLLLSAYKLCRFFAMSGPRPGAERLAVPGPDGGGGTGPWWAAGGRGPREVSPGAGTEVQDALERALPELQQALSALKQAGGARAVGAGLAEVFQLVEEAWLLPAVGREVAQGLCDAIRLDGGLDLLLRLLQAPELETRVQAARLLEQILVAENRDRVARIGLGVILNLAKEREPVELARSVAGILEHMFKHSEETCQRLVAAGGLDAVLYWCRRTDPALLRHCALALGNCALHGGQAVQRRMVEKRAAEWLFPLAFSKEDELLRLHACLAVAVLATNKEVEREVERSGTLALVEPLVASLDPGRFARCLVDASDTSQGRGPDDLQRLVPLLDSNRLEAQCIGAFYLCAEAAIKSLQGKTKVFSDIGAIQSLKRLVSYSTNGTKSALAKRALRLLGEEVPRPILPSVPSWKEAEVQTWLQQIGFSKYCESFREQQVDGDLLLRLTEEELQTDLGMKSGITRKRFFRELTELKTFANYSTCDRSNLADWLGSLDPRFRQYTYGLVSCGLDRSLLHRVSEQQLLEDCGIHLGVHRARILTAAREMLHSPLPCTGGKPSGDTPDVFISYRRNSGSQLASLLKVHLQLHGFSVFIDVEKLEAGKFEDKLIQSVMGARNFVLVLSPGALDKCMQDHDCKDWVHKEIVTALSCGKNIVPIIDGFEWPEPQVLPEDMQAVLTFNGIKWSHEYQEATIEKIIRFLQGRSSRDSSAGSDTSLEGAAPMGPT

Turning to `C=CCN1C[C@H](C(=O)N(CCCN(C)C)C(=O)NCC)C[C@@H]2c3cccc4[nH]cc(c34)C[C@H]21`, the parasite load remaining in experiment [1] is 25.1% (inactive). In experiment [1], the viability amounted to 72%. The nuclear beta-catenin stimulation was -1.1% (inactive) in experiment [2] (at 10 µM) and 0.7% in experiment [2] (stimulation, at 2 µM). Besides, the insulin secretion stimulation in experiment [3] is 0% (inactive). In experiment [4], the viability decrease is -6.9% (inactive). For the same compound, the tube area decrease in [5] was -11.9% (inactive). The GLP1 secretion stimulation in [6] is 0.5% (inactive). Moreover, in experiment [7], the inhibition of viability is -2% (inactive). Besides, the viability decrease (inhibition) was 22.3% (inactive) in experiment [8] and 59% (active) in experiment [9]. In addition, the fold change in experiment [10] (setting [16]) was 0.881 (inactive); in experiment [10] (setting [17]), 1.06. The cell count was determined as 8560 in experiment [10] (setting [18]) and 9720 in [10] (setting [19]). Besides, the z-score in [11] (setting [20]) is -0.306 (inactive); in experiment [11] (setting [21]), -1.44; in experiment [12] it was -0.085 (inactive).
For `CCc1cccc(CC)c1NC(=O)CN(CC(=O)O)CC(=O)O`, the fluorescence slope change in experiment [13] is -10% (inactive). In addition, the survival in [14] is 10.9 (inactive). Besides, the parasite load remaining in [1] is 77.8% (inactive) and 89.7% (inactive). For the same compound, in [1], the viability was 111% and 80.2%. In addition, the nuclear beta-catenin stimulation in experiment [2] (at 10 µM) was -0.2% (inactive); in experiment [2] (stimulation, at 2 µM), 0.2%. Besides, the insulin secretion stimulation in experiment [3] is -1.7% (inactive). Besides, the viability decrease in experiment [4] is -8.7% (inactive). Besides, the tube area decrease in experiment [5] is 7.4% (inactive). In [6], the GLP1 secretion stimulation is -0.1% (inactive). Moreover, the inhibition of viability in experiment [7] was 12% (inactive). The viability decrease (inhibition) is 39.7% (inactive) in experiment [8] and 1.77% (inactive) in [9]. The fold change in [10] (setting [16]) was 0.877 (inactive); in [10] (setting [17]), 1.63. Moreover, the figures for the cell count in experiment [10] (setting [18]) and in experiment [10] (setting [19]) were 9160 and 10400, respectively. Moreover, the values for the z-score in experiment [11] (setting [20]) and in experiment [11] (setting [21]) were 0.304 (inactive) and 0.0436, respectively.
Take `CN(C)CCN1C(=O)c2ccccc2N(C)c2ccccc21`: the parasite load remaining in experiment [1] was 18.6% (inactive). In addition, the viability in [1] was determined as 64.5%. Besides, the nuclear beta-catenin stimulation was 0.8% (inactive) in experiment [2] (at 10 µM) and -0.9% in [2] (stimulation, at 2 µM). In [3], the insulin secretion stimulation is 14.4% (inactive). For the same compound, the viability decrease in [4] is 8.2% (inactive). Further, the tube area decrease in experiment [5] is 11.6% (inactive). Further, the GLP1 secretion stimulation in [6] was 4% (inactive). In addition, the inhibition of viability in experiment [7] is 0.3% (inactive). The viability decrease (inhibition) in [8] is 35.8% (inactive); in [9], -35.8% (inactive). Also, the figures for the fold change in [10] (setting [16]) and in experiment [10] (setting [17]) were 0.889 (inactive) and 1.32, respectively. Further, the figures for the cell count in experiment [10] (setting [18]) and in experiment [10] (setting [19]) were 10000 and 11300, respectively. For the same compound, the z-score in experiment [11] (setting [20]) was 0.44 (inactive) and -0.381 (inactive); in [11] (setting [21]), 0.025 and -0.152; in [12] it was 0.475 (inactive).
Consider `O=C1CC[C@@H](C(=O)O)N1`, for which the nuclear beta-catenin stimulation was 2.4% (inactive) in experiment [2] (at 10 µM) and 0.7% in [2] (stimulation, at 2 µM). For the same compound, in experiment [3], the insulin secretion stimulation is -1.4% (inactive). For the same compound, in experiment [4], the viability decrease was -1.95% (inactive). Further, in experiment [5], the tube area decrease is 9.1% (inactive). Moreover, the GLP1 secretion stimulation in [6] is -0.7% (inactive). Moreover, the inhibition of viability in experiment [7] was 11.4% (inactive). For the same compound, the viability decrease (inhibition) in experiment [8] was 17.1% (inactive); in experiment [9], 6.75% (inactive). The figures for the fold change in experiment [10] (setting [16]) and in experiment [10] (setting [17]) were 0.878 (inactive) and 0.936, respectively. Further, the cell count in [10] (setting [18]) was determined as 8600; in experiment [10] (setting [19]), 9800. For the same compound, the remaining NAD in experiment [15] is 10 nM (inactive).
Regarding `CN(C)CCn1nnnc1SCC1=C(C(=O)O)N2C(=O)[C@@H](NC(=O)Cc3csc(N)n3)[C@H]2SC1`, in experiment [14], the survival is 7.25 (inactive). Besides, in [1], the parasite load remaining is 47.4% (inactive) and 69.6% (inactive). The viability in [1] was 114% and 74.2%. Also, the nuclear beta-catenin stimulation in experiment [2] (at 10 µM) is -1.2% (inactive); in experiment [2] (stimulation, at 2 µM), 1.1%. In addition, the insulin secretion stimulation in experiment [3] is 2.8% (inactive). Also, the viability decrease in [4] was 4.6% (inactive). The tube area decrease in experiment [5] is -30.8% (inactive). Besides, the GLP1 secretion stimulation in [6] is -3% (inactive). The inhibition of viability in experiment [7] is -8.3% (inactive). For the same compound, the viability decrease (inhibition) was 4.5% (inactive) in [8] and -6.8% (inactive) in experiment [9]. Also, the fold change in experiment [10] (setting [16]) was 0.874 (inactive); in [10] (setting [17]), 1.13. Further, the cell count in experiment [10] (setting [18]) is 8320; in experiment [10] (setting [19]), 9520. Moreover, the z-score was -0.0188 (inactive) in experiment [11] (setting [20]) and -0.0723 in experiment [11] (setting [21]).
